Inconclusive results are not listed. Unmarked numbers belong to inactive results. Activity calls are given as the source filed them. The call rests on the fitted dose curve; in most records, active means well fitted cell-killing curve with a large enough effect; inconclusive means small, poorly fitted or top-dose-only effect, or effect the other way; inactive means no such curve, though single readings can be large or run the other way.
tested on: Jar; assay: Confirmatory qHTS for gynecologic anti-cancer compounds from libraries of approved drugs and bioactive compounds; details: gynecologic cancer cell panel viability, ATPlite luminescence, 48 h; series mostly up to 57.6 µM; activity change, negative = viability loss: at the top concentration; further: nearly all actives have a fitted effect of over 55% in size
Procedure, shortened: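 Cells (1,000/well) were plated, left 16 h at 37 C/5% CO2, then given compound at 11 concentrations (1:3) from 57.5 uM to 0.977 nM for 48 h. ATPlite luminescence after 15 min at room temperature gave IC50 values.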
On the % scale 0 is the no-effect control and ±100 the full control effect; potency means the concentration at half of the fitted maximal effect.

SMILES | Potency | activity change, negative = viability loss
CN1CCN(c2ccc(OC(F)(F)F)c(Nc3ncc4c(n3)-c3c(c(C(N)=O)nn3CCO)CC4)c2)CC1 | 0.153 µM (active) | 
Cc1cc(Nc2cc(N3CCN(C)CC3)nc(Sc3ccc(NC(=O)C4CC4)cc3)n2)n[nH]1 |  | -12.5%
Cc1cnc(CNC(=O)c2c(=O)c3ccc(N4CCCN(C)CC4)nc3n3c2sc2ccccc23)cn1 |  | 14.2% [at 10.7 µM]
CC[C@]1(O)C[C@H]2CN(CCc3c([nH]c4ccccc34)[C@@](C(=O)OC)(c3cc4c(cc3OC)N(C=O)[C@H]3[C@@](O)(C(=O)OC)[C@H](OC(C)=O)[C@]5(CC)C=CCN6CC[C@]43[C@@H]65)C2)C1 | 0.273 µM (active) | 
Cc1nc(Nc2n[nH]c3c2CN(C(=O)NC(CN(C)C)c2ccccc2)C3(C)C)c2sccc2n1 (stereo not drawn) |  | -16.9%
Cc1csc(NC(=O)c2sc3nc4c(c(C(F)(F)F)c3c2N)CCC4)n1 | 3.43 µM (active) | 
COc1cc2c(Nc3ccc(NC(=O)c4ccccc4)cc3)ncnc2cc1OCCCN1CCOCC1 | 38.5 µM (active) | 
O=c1cc(CN2CCOCC2)occ1OCCCCCSc1ccnc2cc(C(F)(F)F)ccc12 | 7.69 µM (active) | 
CCN1C[C@H](C)n2c(c(O)c3c(=O)n(Cc4ccc(F)c(Cl)c4)nc(C(=O)NC)c32)C1=O |  | -4.15%
CC(C)[C@@H](CS(=O)(=O)C(C)C)N1C(=O)[C@@](C)(CC(=O)O)C[C@H](c2cccc(Cl)c2)[C@H]1c1ccc(Cl)cc1 | 2.73 µM (active) | 
COc1cc(N2CCC(N3CCN(C)CC3)CC2)ccc1Nc1ncc(Cl)c(Nc2ccccc2S(=O)(=O)C(C)C)n1 | 17.2 µM (active) | 
Cc1ccc(C(=O)Nc2ccc(CN3CCN(C)CC3)c(C(F)(F)F)c2)cc1C#Cc1cnc2[nH]ncc2c1 |  | 6.71%
CCCC(=O)O[C@]1(C(=O)CCl)[C@@H](C)C[C@H]2[C@@H]3CCC4=CC(=O)C=C[C@]4(C)[C@@]3(F)C(=O)C[C@@]21C | 43.2 µM (active) | 
Cc1ccc(C(=O)Nc2ccc(CN3CCN(C)CC3)c(C(F)(F)F)c2)cc1C#Cc1cnc2cccnn12 | 30.6 µM (active) | 
Cc1cc(SCc2sc(-c3ccc(C(F)(F)F)cc3)nc2C)ccc1OCC(=O)O |  | -6.35%
NS(=O)(=O)OC[C@@H]1C[C@@H](n2ccc3c(N[C@H]4CCc5ccccc54)ncnc32)C[C@@H]1O |  | -26.3%
O=c1c(-c2ccc(O)cc2)coc2cc(O)cc(O)c12 |  | -2.15%

SMILES | Potency | activity change, negative = viability loss
COc1cccc2c1C(=O)c1c(O)c3c(c(O)c1C2=O)C[C@@](O)(C(=O)CO)C[C@@H]3O[C@H]1C[C@H](N)[C@H](O)[C@H](C)O1 | 1.72 µM (active) | 
Cc1cnc(Nc2ccc(F)cc2Cl)nc1-c1c[nH]c(C(=O)NC(CO)c2cccc(Cl)c2)c1 (stereo not drawn) |  | -14%
CC(C)Oc1ccc2c(=O)c(-c3ccccc3)coc2c1 | 21.7 µM (active) | 
CCc1nc(C(N)=O)c(Nc2ccc(N3CCC(N4CCN(C)CC4)CC3)c(OC)c2)nc1NC1CCOCC1 | 13.4 µM (active) | 
CCCC(Nc1nc(-c2ccc(NC(=O)NCC)c(OC)c2)ncc1C)c1cccnc1 (stereo not drawn) | 0.432 µM (active) | 
COc1cc2c(NC3CCN(C(C)C)CC3)nc(C3CCCCC3)nc2cc1OCCCN1CCCC1 | 10.9 µM (active) | 
O=C1NC(=O)C(c2cnc3ccccn23)=C1c1cn2c3c(cccc13)CN(C(=O)N1CCOCC1)CC2 |  | -17.7%
Cc1cc(C(C)Nc2ccccc2C(=O)O)c2nc(N3CCOCC3)cc(=O)n2c1 (stereo not drawn) | 0.968 µM (active) | 
CC(Oc1ccc2[nH]nc(/C=C/c3cnn(CCO)c3)c2c1)c1c(Cl)cncc1Cl (stereo not drawn) |  | -2.73%
CC(=O)Nc1cccc(-n2c(=O)n(C3CC3)c(=O)c3c(Nc4ccc(I)cc4F)n(C)c(=O)c(C)c32)c1 |  | 5.76%
CCCc1nn(C)c2c(=O)[nH]c(-c3cc(S(=O)(=O)N4CCN(C)CC4)ccc3OCC)nc12 |  | 15.7%
CC(C)(C(=O)NCC(F)(F)C(F)(F)F)C(=O)NC1C(=O)Nc2ccccc2-c2ccccc21 (stereo not drawn) |  | 2.12%
Cc1nc(N)sc1-c1ccnc(Nc2ccc(N3CCOCC3)cc2)n1 | 3.85 µM (active) | 
O=c1[nH]c(=O)n([C@H]2C[C@H](O)[C@@H](CO)O2)cc1Br |  | 3.99%
NC(=O)c1ccc2nc(-c3ccc(Oc4ccc(Cl)cc4)cc3)[nH]c2c1 | 24.3 µM (active) | 
Cc1cnc(Nc2ccc(OCCN3CCCC3)cc2)nc1Nc1cccc(S(=O)(=O)NC(C)(C)C)c1 | 17.2 µM (active) | 

From PubChem BioAssay AID1345085 (National Center for Advancing Translational Sciences (NCATS), 2018)
